Records with an inconclusive call do not appear. Where a call stands in place of a potency, no number is given. Activity calls are given as the source filed them. Calls follow the shape of the dose curve; as a rule, active = well fitted inhibition curve with a large enough effect in the repeat runs; inconclusive = weak or mixed curves; inactive = no such curve, though single readings can be large or run the other way. Where a SMILES comes first, the peptide text is derived from it. Bridges are numbered along the chain shown (N, C = ends). [ ]: non-standard residue; d: D form. hArg = N=C(N)NCCCC[C@H](N)C(=O)O; Mpa = O=C(O)CCS
molecular target: Cytochrome P450 2C9 (Homo sapiens) (UniProt P11712); test: Cytochrome P450 family 2 subfamily C member 9 (CYP2C9) small molecule antagonists: luciferase biochemical (cell-free) qHTS assay (AID 1645842); conditions: P450-Glo CYP2C9 enzyme assay, luciferin luminescence; series mostly up to 57.4 µM; also: nearly all actives have a fitted effect of over 55% in size
Sequence (P11712 whole entry, looked up): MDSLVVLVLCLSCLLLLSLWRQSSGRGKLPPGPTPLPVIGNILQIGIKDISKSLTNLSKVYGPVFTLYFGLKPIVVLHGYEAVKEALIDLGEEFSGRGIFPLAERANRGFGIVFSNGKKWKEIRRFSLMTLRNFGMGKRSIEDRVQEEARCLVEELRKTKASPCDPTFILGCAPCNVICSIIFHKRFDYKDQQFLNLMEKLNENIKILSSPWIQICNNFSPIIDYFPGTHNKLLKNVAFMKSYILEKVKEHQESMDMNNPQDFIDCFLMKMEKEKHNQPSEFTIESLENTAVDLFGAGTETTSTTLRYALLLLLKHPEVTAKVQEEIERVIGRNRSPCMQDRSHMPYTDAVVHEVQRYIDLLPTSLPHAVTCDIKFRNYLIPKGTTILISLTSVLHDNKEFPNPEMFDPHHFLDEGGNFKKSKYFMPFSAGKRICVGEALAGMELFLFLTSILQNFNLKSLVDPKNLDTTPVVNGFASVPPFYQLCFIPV
Protocol: National Center for Advancing Translational Sciences [NCATS] Assay Overview: Cytochrome P450 (CYP) enzymes are membrane-bound hemeproteins that play a key role in metabolism of drugs and xenobiotics. Assaying the effect of chemicals on CYP isozymes is useful to minimize the adverse drug reactions and toxicities in drug development process. Chemical compounds were tested for their effect on CYP enzyme activities by using P450-Glo (TM) screening systems (Promega Corporation, Madison, WI). These systems provide a luminescent method containing proluciferin substrates and are converted to luciferin products by CYP isozymes. The luciferin products formed are detected with a luciferin detection reagent, and the amount of light produced is proportional to CYP activity. P450-Glo (TM) CYP2C9 screening system (Catalog. No. V9790) was used to detect the compounds that interfere in CYP2C9 activity.
Assay Protocol Summary: Two ul of enzyme-substrate mix supplemented with 0.4% Bovine Serum Albumin was dispensed into medium binding white/solid 1536-well plates (Greiner Bio-One North America Inc., Monroe, NC) using a Flying Reagent Dispenser (FRD, Aurora Discovery, San Diego, CA). […] The assay plates were incubated at room temperature for 10 min. Then 2 ul of NADPH regeneration solution was added to each well of the assay plates using an FRD and incubated at 37C for 1 h. The reaction was stopped by adding 4 ul of detection reagent using an FRD and after 20 min incubation at room temperature, the luminescence signal was measured using a ViewLux plate reader (Perkin Elmer, Shelton, CT). Data were expressed as relative luminescence units.
Potency is read from the fitted curve at half-maximal effect.

**Q.** For `C=CCN1C[C@H](C(=O)N(CCCN(C)C)C(=O)NCC)C[C@@H]2c3cccc4[nH]cc(c34)C[C@H]21`, which Potency is on record?
**A.** inactive

**Q.** For `CC(=O)Oc1cccc(O)c1`, which Potency is on record?
**A.** inactive

**Q.** `C/C=C1\[C@H]2C=C(C)C[C@]1(N)c1ccc(=O)[nH]c1C2` was tested. Which Potency did it give?
**A.** inactive

**Q.** How did the Potency turn out when `CC(=O)Oc1cccc(C)c1` was run?
**A.** inactive

**Q.** Which Potency does the source give for `CC1(C)S[C@@H]2[C@H](N=CN3CCCCCC3)C(=O)N2[C@H]1C(=O)O` here?
**A.** inactive

**Q.** For `O=C(/C=C/c1ccccc1)OCc1ccccc1`, which Potency is on record?
**A.** 12.3 µM (active)

**Q.** Which Potency does the source give for `Cn1c([N+](=O)[O-])cnc1COC(N)=O` here?
**A.** inactive

**Q.** How did the Potency turn out when `CCOc1cc(NC(C)=O)ccc1C(=O)OC` was run?
**A.** inactive

**Q.** Which Potency does the source give for `CCOC(=O)[C@H](CCc1ccccc1)N[C@@H](C)C(=O)N1Cc2cc(OC)c(OC)cc2C[C@H]1C(=O)O` here?
**A.** 12.3 µM (active)

**Q.** With `C[C@@H]1CCC[C@H](C)N1` as the compound, how does the Potency read?
**A.** inactive

**Q.** For `Cc1ccsc1C(=CCCN1CCC[C@@H](C(=O)O)C1)c1sccc1C`, which Potency is on record?
**A.** inactive

**Q.** `CN(C(=O)c1c(O)c2ccccc2n(C)c1=O)c1ccccc1` was tested. Which Potency did it give?
**A.** inactive

**Q.** For `Cc1cc(-n2nc3ccc(Cl)cc3n2)c(O)c(C(C)(C)C)c1`, which Potency is on record?
**A.** inactive

**Q.** For `C/C=C/C(=O)N(CC)c1ccccc1C`, which Potency is on record?
**A.** inactive

**Q.** With `O=C(O)c1ccccc1C(=O)Nc1ccc(S(=O)(=O)Nc2nccs2)cc1` as the compound, how does the Potency read?
**A.** inactive

**Q.** Which Potency does the source give for `CC(=O)OCC(=O)[C@@]1(O)CC[C@H]2[C@@H]3CCC4=CC(=O)C=C[C@]4(C)[C@@]3(F)[C@@H](O)C[C@@]21C` here?
**A.** inactive

**Q.** With `COc1ccc(O)cc1` as the compound, how does the Potency read?
**A.** inactive

**Q.** How did the Potency turn out when `Nc1ccncc1N` was run?
**A.** inactive

**Q.** For `Cc1cc(OI)c(C(C)C)cc1-c1cc(C(C)C)c(OI)cc1C`, which Potency is on record?
**A.** 12.3 µM (active)

**Q.** `Cn1cc(C(=O)[C@@H]2CCc3nc[nH]c3C2)c2ccccc21` was tested. Which Potency did it give?
**A.** inactive

**Q.** With `NNc1nnc(NN)c2ccccc12` as the compound, how does the Potency read?
**A.** inactive

**Q.** How did the Potency turn out when `CN1CC(=O)NC1=N` was run?
**A.** inactive

**Q.** How did the Potency turn out when `CCOC(N)=O` was run?
**A.** inactive

**Q.** How did the Potency turn out when `COC(=O)c1ccccc1C(=O)c1ccc(OCCN2CCCCC2)cc1` was run?
**A.** inactive

**Q.** Which Potency does the source give for `CCN[C@H]1CN(CCCOC)S(=O)(=O)c2sc(S(N)(=O)=O)cc21` here?
**A.** inactive

**Q.** How did the Potency turn out when `COc1nccnc1NS(=O)(=O)c1ccc(N)cc1` was run?
**A.** inactive

**Q.** Which Potency does the source give for `CC(=O)Nc1ccccc1` here?
**A.** inactive

**Q.** `NS(=O)(=O)c1ccc(NC(=O)CCC(=O)O)cc1` was tested. Which Potency did it give?
**A.** inactive

**Q.** `Cc1[nH]c(C)c(Cl)c(=O)c1Cl` was tested. Which Potency did it give?
**A.** inactive

**Q.** With `O=C1c2cccc(O)c2C(=O)c2c(O)cccc21` as the compound, how does the Potency read?
**A.** inactive

**Q.** Which Potency does the source give for `CCOc1ccc(C(=O)OCCN(CC)CC)cc1` here?
**A.** inactive

**Q.** For `O[C@@H]1CO[C@H]2[C@@H]1OC[C@@H]2O`, which Potency is on record?
**A.** inactive

**Q.** For `CCCCCC(N)=O`, which Potency is on record?
**A.** inactive

**Q.** With `OCC(O)CS` (stereo not given) as the compound, how does the Potency read?
**A.** inactive

**Q.** For `Nc1ncnc(Nc2ccccc2)n1`, which Potency is on record?
**A.** inactive

**Q.** With `COC(=O)c1cccnc1` as the compound, how does the Potency read?
**A.** inactive

**Q.** For `Cc1ncc(CO)c(CN)c1O`, which Potency is on record?
**A.** inactive

**Q.** For `COc1cc(C(=O)NCCCCCC(=O)O)cc(OC)c1OC`, which Potency is on record?
**A.** inactive

**Q.** `NC(=O)[C@@H]1CSSCCC(=O)N[C@@H](CCCCN=C(N)N)C(=O)NCC(=O)N[C@@H](CC(=O)O)C(=O)N[C@@H](Cc2c[nH]c3ccccc23)C(=O)N2CCC[C@H]2C(=O)N1` ([Mpa][hArg]GDWPC-NH2; disulfide 1-7) was tested. Which Potency did it give?
**A.** inactive

**Q.** For `CO[C@@]1(NC(=O)C(C(=O)O)c2ccc(O)cc2)C(=O)N2C(C(=O)O)=C(CSc3nnnn3C)CO[C@@H]21` (stereo not given in full), which Potency is on record?
**A.** inactive
